Assay [1] can be described thus: qHTS assay to identify small molecule antagonists of the glucocorticoid receptor (GR) signaling pathway - cell viability counter screen (AID 720693). Further: nearly all actives have a fitted effect of over 55% in size. A general note: In qHTS, concentration-response curves come from the screen itself.
The nature of assay [2]: qHTS assay for identifying genotoxic compounds that show differential cytotoxicity against isogenic chicken DT40 cell lines with known DNA damage response pathways - Rev3 mutant cell line (AID 743014). Further: nearly all actives have a fitted effect of over 55% in size. Further: potency means the concentration at half of the fitted maximal effect.
Assay [3] can be described thus: qHTS assay for identifying genotoxic compounds that show differential cytotoxicity against isogenic chicken DT40 cell lines with known DNA damage response pathways - Rad54/Ku70 mutant cell line (AID 743015). Further: nearly all actives have a fitted effect of over 60% in size.
Assay [4] is described as follows: qHTS assay to identify small molecule antagonists of the androgen receptor (AR) signaling pathway - cell viability counter screen (AID 743033; further: nearly all actives have a fitted effect of over 45% in size).
A short description of assay [5]: qHTS assay to identify small molecule antagonists of the androgen receptor (AR) signaling pathway using the MDA cell line - cell viability counter screen (AID 743041; further: nearly all actives have a fitted effect of over 45% in size). A digest of the protocol:
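Using the breast carcinoma line MDA-kb2 AR-luc, test chemicals were co-incubated with R1881 for 16 h; CellTiter-Fluor reagent, added at 15.5 h, provided a fluorescence measure of live cells.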

A short description of assay [6]: qHTS assay to identify small molecule antagonists of the thyroid receptor (TR) signaling pathway - cell viability counter screen (AID 743064). Further: nearly all actives have a fitted effect of over 50% in size. The essentials: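 Plate GH3.TRE-Luc cells; incubate 4 h at 37 °C; add compound, then T3 to 1 nM final; incubate 23.5 h; add CellTiter-Fluor; incubate 30 min at 37 °C, 5% CO2; read fluorescence.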
The nature of assay [7]: qHTS assay to identify small molecule antagonists of the thyroid receptor (TR) signaling pathway (AID 743065). Further: series mostly up to about 70 µM; nearly all actives have a fitted effect of over 55% in size. A digest of the protocol: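 Antagonism measured as loss of luciferase signal in GH3 cells stably carrying a TRE-luciferase reporter, co-treated with compound and T3 (1 nM final) for 23.5 h at 37 C. Viability was read in the same well by CellTiter-Fluor.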
A short description of assay [8]: qHTS assay to identify small molecule antagonists of the estrogen receptor alpha (ER-alpha) signaling pathway - cell viability counter screen (AID 743074; calls by dose curve; further: nearly all actives have a fitted effect of over 45% in size).
The nature of assay [9]: qHTS assay to identify small molecule antagonists of the estrogen receptor alpha (ER-alpha) signaling pathway using the BG1 cell line - cell viability counter screen (AID 743081).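 Further: compound given together with 17beta-estradiol as the ER stimulus; series mostly up to about 70 µM; nearly all actives have a fitted effect of over 45% in size.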
The target of a further assay is Aromatase (Homo sapiens) (UniProt P11511). The assay is described as follows: qHTS assay to identify aromatase inhibitors (AID 743083). Further: nearly all actives have a fitted effect of over 55% in size. Further: potency means the concentration at half of the fitted maximal effect. On activity, negative = inhibition: series mostly up to about 70 µM.
For assay [10], the system named is thyroid hormone receptor (rat, GH3 cells). The experiment in a line: qHTS assay to identify small molecule agonists of the thyroid receptor (TR) signaling pathway (AID 743066; calls by dose curve).
In assay [11] the target is Estrogen receptor (Homo sapiens) (UniProt P03372). The experiment in a line: qHTS assay to identify small molecule antagonists of the estrogen receptor alpha (ER-alpha) signaling pathway (AID 743069; active means well fitted curve in the direction sought with a large enough effect in the signal ratio in the repeat runs, not every such curve was filed as active; the % refers to the signal ratio). A digest of the protocol: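 Fluorescence intensity from a beta-lactamase FRET substrate served as the read-out. Cells: HEK293 with stably integrated ER-alpha-UAS-bla reporter. Agonist 17beta-estradiol was co-added with compounds; incubation 18 hr at 37C, substrate 2 hr at room temperature.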

The target is the same in assay [12]. The experiment in a line: qHTS assay to identify small molecule agonists of the estrogen receptor alpha (ER-alpha) signaling pathway (AID 743075; calls by dose curve).
A short description of assay [13]: qHTS assay to identify small molecule antagonists of the estrogen receptor alpha (ER-alpha) signaling pathway using the BG1 cell line (AID 743080; calls by dose curve;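 further: BG1 cells stimulated with 17beta-estradiol alongside compound; nearly all actives have a fitted effect of over 25% in size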; further: potency means the concentration at half of the fitted maximal effect). The essentials: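 Readout is ONE-Glo luminescence, taken 30 min at room temperature after reagent addition, preceded by a CellTiter-Fluor viability read; BG1-Luc-4E2 cells had received compound and 17beta-estradiol for 21.5 h at 37 C.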

Assay [14] concerns the target Estrogen receptor (Homo sapiens) (UniProt P03372). The experiment in a line: qHTS assay to identify small molecule agonists of the estrogen receptor alpha (ER-alpha) signaling pathway using the BG1 cell line (AID 743079). Further: nearly all actives have a fitted effect of over 20% in size.
For assay [15], the target named is Androgen receptor (Homo sapiens) (UniProt P10275). The assay is described as follows: qHTS assay to identify small molecule agonists of the androgen receptor (AR) signaling pathway (AID 743036; active means well fitted activation curve with a large enough effect in the signal ratio in the repeat runs, with a control signal flat, not every such curve was filed as active; the % refers to the signal ratio). The essentials: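 Reporter line: GeneBLAzer AR-UAS-bla-GripTite (HEK293). Steps: plate cells, 4 h rest, add compounds, 16 h at 37C, add LiveBLAzer B/G substrate, 2 h at RT, read fluorescence.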

The target is the same in assay [16]. The experiment in a line: qHTS assay to identify small molecule agonists of the androgen receptor (AR) signaling pathway using the MDA cell line (AID 743040; further: nearly all actives have a fitted effect of over 20% in size). A digest of the protocol: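 Stable MMTV-luciferase reporter in MDA-kb2 cells; note the promoter carries GR as well as AR response elements. 16 h compound treatment, 37C, 0% CO2; ONE-Glo luminescence endpoint.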

Assay [17] has the same target. The experiment in a line: qHTS assay to identify small molecule antagonists of the androgen receptor (AR) signaling pathway using the MDA cell line (AID 743042; further: nearly all actives have a fitted effect of over 55% in size). A digest of the protocol: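 Antagonist mode: compounds plus R1881 agonist added to MDA-kb2 AR-luc cells, incubated 16 h at 37C. Luciferase reporter luminescence quantified, with multiplexed CellTiter-Fluor readout for cell viability.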

Assay [18] has the same target. The experiment in a line: qHTS assay to identify small molecule antagonists of the androgen receptor (AR) signaling pathway (AID 743035; active means well fitted inhibition curve with a large enough effect in the signal ratio in the repeat runs, not every such curve was filed as active; the % refers to the signal ratio). A digest of the protocol: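 Antagonist mode: AR-bla HEK293 cells co-treated with test compounds and agonist R1881 for 16 h at 37C, 5% CO2. Beta-lactamase activity read as FRET fluorescence after 2 h room-temperature substrate loading.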

Values without a mark were called inactive. Inconclusive results are not listed. Active and inactive are the calls of the source. Unless noted, the call rests on the fitted dose curve; in most records, active means well fitted curve in the direction sought with a large enough effect in the repeat runs; inconclusive means weak or mixed curves; inactive means no such curve, though single readings can be large; an effect the other way counts as inactive or inconclusive.
On the % scale 0 is the no-effect control and ±100 the full control effect.

Sequence of Androgen receptor (Homo sapiens) (P10275 whole entry, looked up): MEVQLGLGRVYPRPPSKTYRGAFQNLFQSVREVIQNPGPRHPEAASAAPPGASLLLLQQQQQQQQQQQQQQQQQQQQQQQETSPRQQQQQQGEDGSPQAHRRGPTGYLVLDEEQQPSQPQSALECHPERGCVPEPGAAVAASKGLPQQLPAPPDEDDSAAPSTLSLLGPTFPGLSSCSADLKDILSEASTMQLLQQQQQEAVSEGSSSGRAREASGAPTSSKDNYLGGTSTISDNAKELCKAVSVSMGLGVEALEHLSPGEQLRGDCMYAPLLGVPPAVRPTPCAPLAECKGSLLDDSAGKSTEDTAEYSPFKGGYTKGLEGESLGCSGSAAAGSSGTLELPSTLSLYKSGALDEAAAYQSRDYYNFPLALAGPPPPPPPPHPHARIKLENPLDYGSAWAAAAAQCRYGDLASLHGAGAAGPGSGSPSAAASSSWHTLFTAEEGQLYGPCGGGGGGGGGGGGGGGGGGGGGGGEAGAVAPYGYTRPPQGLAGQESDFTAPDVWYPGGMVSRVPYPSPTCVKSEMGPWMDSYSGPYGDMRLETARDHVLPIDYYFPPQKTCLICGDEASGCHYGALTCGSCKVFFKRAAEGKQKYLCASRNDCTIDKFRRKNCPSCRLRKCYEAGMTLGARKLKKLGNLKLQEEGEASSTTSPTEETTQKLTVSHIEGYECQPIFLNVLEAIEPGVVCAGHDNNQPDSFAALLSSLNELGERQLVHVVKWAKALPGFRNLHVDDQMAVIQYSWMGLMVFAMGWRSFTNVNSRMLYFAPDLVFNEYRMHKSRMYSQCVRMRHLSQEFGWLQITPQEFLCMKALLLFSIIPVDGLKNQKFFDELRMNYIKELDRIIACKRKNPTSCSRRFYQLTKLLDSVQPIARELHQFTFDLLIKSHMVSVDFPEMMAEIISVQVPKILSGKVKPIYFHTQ
Sequence of Aromatase (Homo sapiens) (P11511 whole entry, looked up): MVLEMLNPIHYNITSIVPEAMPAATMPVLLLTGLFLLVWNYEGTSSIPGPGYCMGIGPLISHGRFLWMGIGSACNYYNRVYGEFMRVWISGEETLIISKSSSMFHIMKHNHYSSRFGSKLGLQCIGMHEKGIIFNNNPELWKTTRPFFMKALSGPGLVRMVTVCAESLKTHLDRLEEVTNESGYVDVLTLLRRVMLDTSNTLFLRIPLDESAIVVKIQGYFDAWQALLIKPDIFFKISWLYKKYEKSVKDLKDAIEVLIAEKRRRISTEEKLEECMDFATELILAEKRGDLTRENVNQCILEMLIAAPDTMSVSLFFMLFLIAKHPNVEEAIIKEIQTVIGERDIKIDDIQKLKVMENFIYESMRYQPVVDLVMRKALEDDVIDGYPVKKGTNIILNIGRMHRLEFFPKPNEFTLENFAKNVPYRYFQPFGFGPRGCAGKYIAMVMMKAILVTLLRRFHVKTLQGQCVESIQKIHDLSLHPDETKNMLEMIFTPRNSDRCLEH
Sequence of Estrogen receptor (Homo sapiens) (P03372 whole entry, looked up): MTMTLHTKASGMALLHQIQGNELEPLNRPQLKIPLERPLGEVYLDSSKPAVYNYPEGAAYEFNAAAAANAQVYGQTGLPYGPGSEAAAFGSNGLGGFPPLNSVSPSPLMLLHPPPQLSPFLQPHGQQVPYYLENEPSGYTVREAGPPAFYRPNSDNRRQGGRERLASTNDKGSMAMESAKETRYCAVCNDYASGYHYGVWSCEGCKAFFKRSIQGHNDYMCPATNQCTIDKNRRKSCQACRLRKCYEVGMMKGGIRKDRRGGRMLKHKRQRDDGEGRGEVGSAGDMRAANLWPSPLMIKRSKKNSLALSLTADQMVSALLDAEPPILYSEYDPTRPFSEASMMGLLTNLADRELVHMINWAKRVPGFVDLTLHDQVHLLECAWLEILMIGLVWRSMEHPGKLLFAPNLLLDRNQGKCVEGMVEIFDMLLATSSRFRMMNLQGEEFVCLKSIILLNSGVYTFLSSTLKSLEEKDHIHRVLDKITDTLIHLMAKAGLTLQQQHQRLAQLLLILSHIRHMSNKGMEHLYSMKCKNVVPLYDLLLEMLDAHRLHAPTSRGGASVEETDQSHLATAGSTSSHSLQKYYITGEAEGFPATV

With `C=C(C)C(=O)NCCCN(C)C`, the outcome in assay [1], in assay [4], in assay [8] and in [9] was inactive. Also, the Potency result (in assay [2]; in [3]; in [5]; in assay [6]; in assay [7]; with Aromatase (Homo sapiens)) was “inactive” each time.
Consider `O=S(=O)(c1cccc2cnccc12)N1CCCNCC1`, for which the compound was called inactive in assay [1], in assay [4], in assay [8] and in assay [9]. For the same compound, the Potency entry in assay [2], in assay [3], in assay [5], in assay [7], in assay [10] and in assay [11] was “inactive” each time. For the same compound, the Potency result in [12] was “inactive”. Besides, the results for the Potency (in [13]; with Aromatase (Homo sapiens)) were 6.68 µM (active) and 13.3 µM (active), respectively.
As to `CN(C)C(=O)Nc1ccccc1`, the compound was classed as inactive in assay [1], in [4], in assay [8] and in assay [9]. For the same compound, the Potency entry in assay [2], in assay [3], in assay [5], in assay [6], in assay [7] and in [10] was “inactive” throughout. Moreover, the Potency entry (in assay [11]; in [12]; in assay [14]; in assay [13]; with Aromatase (Homo sapiens)) was “inactive” each time.
Take `CC(C)CCCCCCN`: the result in assay [1], in [4], in assay [15], in assay [17], in assay [8] and in [9] was inactive. The Potency result in [2], in assay [3], in assay [16], in [5], in assay [6] and in assay [7] was “inactive” throughout. The Potency result (in assay [10]; in assay [11]; in assay [12]; in [14]; in [13]; with Aromatase (Homo sapiens)) was “inactive” throughout.
With `COc1cc(C(=O)N2CCOCC2)cc(OC)c1OC`, the call in assay [1], in [4], in [8] and in assay [9] was inactive. Also, the Potency result in [2], in [3], in assay [5], in assay [6], in [7] and in assay [10] was “inactive” in each case. In addition, the Potency result in the assay with Aromatase (Homo sapiens) is “inactive”.
As to `c1ccc2cnncc2c1`, the call in assay [1], in assay [4], in assay [8] and in assay [9] was inactive. Besides, the Potency result in assay [2], in assay [3], in [5], in [7], in [10] and in assay [11] was “inactive” each time. The Potency result (in [12]; in [14]; in assay [13]; with Aromatase (Homo sapiens)) was “inactive” in each case.
Consider `FC(F)(F)C(F)(F)C(F)(F)C(F)(F)C(F)(F)C(F)(F)C(F)(F)C(F)(F)C(F)(F)C(F)(F)F`, for which the viability change, negative = cytotoxic in assay [1] was -1.03% [at 7.04 µM]. The results for the activity, negative = cytotoxicity in assay [2] and in assay [8] were -1.46% [at 8.53 µM] and -10% [at 6.72 µM], respectively. In addition, the activity change, negative = cytotoxicity is 4.69% [at 8.55 µM] in assay [3], 0.133% [at 7.04 µM] in assay [4] and 7.45% [at 8.47 µM] in assay [9]. The activity change, negative = cytotoxic in [6] is 12.8% [at 8.44 µM]. Further, the activity, negative = inhibition in [7] was 5.14% [at 8.44 µM]; in the assay with Aromatase (Homo sapiens), 1.74% [at 8.47 µM]. Also, the activation in assay [10] is 0.424% [at 8.08 µM].
For `COc1cc(CCC(C)=O)ccc1O`, the result in [1], in assay [4], in assay [17], in assay [8] and in [9] was inactive. The Potency entry in [2], in assay [3], in assay [16], in [5], in [7] and in assay [10] was “inactive” each time. In the assay with Aromatase (Homo sapiens), the Potency entry is “inactive”.
For the compound `CCO[Si](C)(OCC)OCC`, the compound was called inactive in assay [1], in assay [4], in assay [8] and in assay [9]. Moreover, the Potency entry in assay [2], in assay [3], in [5], in [7], in [10] and in assay [11] was “inactive” throughout. Further, the Potency entry (in assay [12]; in assay [14]; in assay [13]; in the assay with Aromatase (Homo sapiens)) was “inactive” each time.
Consider `CC(C)c1cccc(C(C)C)c1N`, for which the call in assay [1], in assay [4], in [8] and in assay [9] was inactive. Besides, the Potency entry in [2], in assay [3], in assay [5], in assay [6], in [7] and in assay [10] was “inactive” throughout. The Potency result (in [11]; in [12]; in assay [14]; in assay [13]; with Aromatase (Homo sapiens)) was “inactive” throughout.
`C#CC(O)CCCCC` (centres undefined): the compound was called inactive in assay [1], in [4], in [8] and in [9]. The Potency result (in assay [2]; in assay [3]; in assay [6]; in assay [7]; in [10]; with Aromatase (Homo sapiens)) was “inactive” in each case.
`CC12CCC(CC1=O)C2(C)C` (centres undefined): the call in assay [1], in assay [4], in assay [8] and in assay [9] was inactive. The Potency entry in assay [2], in [3], in [5], in assay [6], in assay [7] and in [10] was “inactive” in each case. Besides, the Potency entry (in [11]; in assay [12]; in [14]; in assay [13]; with Aromatase (Homo sapiens)) was “inactive” in each case.
As for `CCC(=O)Nc1cccc(N)c1`, the compound was classed as inactive in assay [1], in assay [4], in assay [8] and in assay [9]. For the same compound, the Potency entry in assay [2], in assay [3], in assay [5], in assay [6], in assay [11] and in assay [12] was “inactive” in each case. In addition, the Potency entry (in assay [14]; in assay [13]; with Aromatase (Homo sapiens)) was “inactive” each time.
Regarding `CCCCCCC(=O)OCC`, the compound was classed as inactive in assay [1], in assay [4], in assay [8] and in assay [9]. The Potency entry in [2], in assay [3], in [5], in assay [7], in assay [10] and in [11] was “inactive” each time. The Potency result (in assay [12]; in assay [13]; with Aromatase (Homo sapiens)) was “inactive” in each case.
For `CCCCCCOC(=O)c1ccccc1O`, the result in assay [1], in [4], in assay [17], in [8] and in [9] was inactive. For the same compound, in assay [2], the Potency is 27.3 µM (active). The Potency result in assay [3], in [18], in assay [16], in assay [5], in assay [6] and in assay [7] was “inactive” each time. For the same compound, the Potency result (in assay [10]; in assay [11]; in assay [12]; in assay [13]; with Aromatase (Homo sapiens)) was “inactive” each time.
For the compound `CCCCCCOC(=O)CC(CC(=O)OCCCCCC)(OC(=O)CCC)C(=O)OCCCCCC`, the compound was classed as inactive in assay [1], in assay [4], in [15], in assay [17], in [8] and in assay [9]. In addition, the Potency entry in [2], in [3], in assay [16], in [5], in assay [7] and in assay [10] was “inactive” in each case. Moreover, the Potency result (in [11]; in assay [12]; in assay [14]; in assay [13]; in the assay with Aromatase (Homo sapiens)) was “inactive” throughout.
As to `CC(O)CN(CCCN(C)C)CCCN(C)C` (centres undefined), the result in [1], in assay [4] and in assay [9] was inactive. Besides, the Potency result in [2], in assay [3], in assay [5], in [6], in assay [7] and in assay [10] was “inactive” throughout.
For the compound `OCC(CO)(CO)COCC(CO)(CO)CO`, the call in assay [1], in [4], in assay [8] and in [9] was inactive. Besides, the Potency entry in [2], in assay [3], in assay [6], in assay [7], in [10] and in assay [11] was “inactive” each time. The Potency entry (in [12]; in assay [14]; in assay [13]; in the assay with Aromatase (Homo sapiens)) was “inactive” throughout.
Consider `OCc1ccccn1`, for which the result in assay [1], in assay [4], in assay [8] and in assay [9] was inactive. Besides, the Potency entry in assay [2], in [3], in [5], in assay [6], in assay [7] and in assay [10] was “inactive” each time. Also, the Potency result (in assay [12]; in assay [14]; in assay [13]; in the assay with Aromatase (Homo sapiens)) was “inactive” each time.

Source of the values: PubChem BioAssay (Tox21).
